# Compound activity: PubChem BioAssay, The Scripps Research Institute Molecular Screening Center
# DAX1 inh-1 – DAX1 (NR0B1) inhibitors, primary screen, cell-based, HEK293, Gal4-DAX1, luciferase luminescence; Nuclear receptor subfamily 0 group B member 1 (Homo sapiens), P51843; HEK293 Gal4-DAX1 luciferase reporter; inhibition, % at 6.75 µM; 340,000 compounds, 0.99% hits;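 active = inhibition above the mean over all tested compounds plus 3 SD, cut at about 4.2% in these data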;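 also: 0% = DAX1-transfected cells with DMSO and 100% = empty-vector control cells with DMSO; inhibition shows as a rise in luminescence from relieved DAX1 repression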
# DAX1 inh-2 – DAX1 (NR0B1) inhibitors on StAR promoter, primary screen, cell-based, luminescence, SF-1 (NR5A1), full-length DAX-1 | HEK293T StAR-luciferase reporter, SF-1/DAX-1 repression relief | inhibition, % at 6.8 µM | 370,000 compounds, 1.1% hits;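 active = inhibition above the mean over all tested compounds plus 3 SD, cut at about 3.6% in these data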;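 also: 0% = DAX-1 cells with DMSO and 100% = cells lacking DAX-1 with DMSO; higher inhibition means more luminescence from relief of DAX-1 repression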
# hcDAF-12 act – H. contortus DAF-12 nuclear receptor activators, primary screen, cell-based, luminescence, HEK293, lit1-tk-luc reporter. HEK293 hcDAF-12 lit1-tk-luc reporter; 0% DMSO, 100% Δ7-dafachronic acid. activation, % at 6.8 µM. 370,000 compounds, 1.4% hits. AID 652067, 2013;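 active = activation above the mean of all tested compounds plus 3 SD, cut at about 5.5% in these data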;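 also: 100% = response to 3 µM Δ7-dafachronic acid high control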
# AHR activator – AHR activators, primary screen, cell-based, luminescence, luciferase reporter, human; Aryl hydrocarbon receptor (Homo sapiens), P35869; AHR-responsive luciferase reporter cells; activation, % at 5 µM; 320,000 compounds, 2.5% hits; in the data active = activation above about 47%;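 also: 0% = vehicle wells and 100% = reference agonist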
# hgDAF-12 ag – H. glycines DAF-12 receptor agonists, primary screen, cell-based, luminescence, HEK293, GAL4 fusion, UAS-luciferase | Nuclear hormone receptor DAF-12 (Heterodera glycines), GAL4 fusion | HEK293 GAL4-hgDAF12 UAS-luciferase reporter, agonist luminescence; normalized to butyrate control | activation, % at 6.8 µM | 370,000 compounds, 1.8% hits | AID 687014, 2013;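 active = activation above a cutoff set at the mean of all screened compounds plus 3 SD, cut at about 10% in these data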;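 also: 0% = DMSO wells and 100% = sodium butyrate wells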
# ssDAF12 agonist – S. stercoralis DAF-12 nuclear receptor activators, primary screen, cell-based, luminescence, HEK293, GRIP1 co-expression, lit1-tk-luc. HEK293 ssDAF-12/GRIP1 lit1-tk-luc reporter; % of 3 µM dafachronic acid response. Nuclear hormone receptor DAF-12 (Strongyloides stercoralis). 370,000 compounds, 1% hits. activation, % at 6.8 µM;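 active = activation above the mean over all tested compounds plus 3 SD, cut at about 0.9% in these data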;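 also: 0% = DMSO-only wells and 100% = 3 µM delta7-dafachronic acid wells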
# AHR act cf – AHR activators, confirmation, cell-based, luminescence, luciferase reporter, human; activation, % at 9 µM; human cells, AHR-responsive luciferase reporter; shares compounds with AHR activator; 2,300 compounds, 87% hits; in the data active = activation above about 49%;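 also: HepG2 hepatoma cells carrying a DRE-driven firefly luciferase reporter; 0% = vehicle wells and 100% = reference agonist wells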
# PXR counter – human PXR activators, counter-screen for AHR activator project, cell-based, luciferase luminescence | shares compounds with AHR activator | cell-based PXR reporter | activation, % at 11.6 µM | 2,300 compounds, 88% hits; in the data active = activation above about 11%;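 also: human hepatoma DPX-2 cells expressing full-length human PXR; 0% = DMSO and 100% = reference agonist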
# LXRb hcDAF ctr – LXR agonists, Gal4 luciferase reporter, confirmation, counter-screen for hcDAF-12 agonist project, cell-based, luminescence, HEK293, H. contortus campaign; shares compounds with hcDAF-12 act; HEK293 Gal4-LXR tk-luc reporter, 24 h; normalized: DMSO 0%, positive control 100%; activation, % at 6.8 µM; 3,400 tested, under 10 active; AID 743027, 2013;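 active = mean percent activation of the reporter above a cutoff set as the average over tested compounds plus their standard deviation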
# Target sequence (P55055 whole entry, looked up, the tested form may be a part): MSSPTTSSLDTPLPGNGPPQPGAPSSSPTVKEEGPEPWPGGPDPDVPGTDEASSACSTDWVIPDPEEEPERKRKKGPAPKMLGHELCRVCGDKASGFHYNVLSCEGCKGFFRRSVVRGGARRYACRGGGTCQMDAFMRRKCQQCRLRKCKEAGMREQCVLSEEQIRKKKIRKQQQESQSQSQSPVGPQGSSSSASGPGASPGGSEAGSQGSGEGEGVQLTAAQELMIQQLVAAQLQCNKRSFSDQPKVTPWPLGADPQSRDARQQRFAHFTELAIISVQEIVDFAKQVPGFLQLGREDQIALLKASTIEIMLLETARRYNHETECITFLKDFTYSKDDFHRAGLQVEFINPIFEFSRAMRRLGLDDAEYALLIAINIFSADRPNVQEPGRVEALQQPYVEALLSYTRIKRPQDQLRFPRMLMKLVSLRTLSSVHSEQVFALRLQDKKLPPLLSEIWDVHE
# hcDAF12 ag – H. contortus DAF-12 receptor agonists, confirmation, cell-based, luminescence, HEK293, lit1-tk-luc, triplicate. shares compounds with hcDAF-12 act. HEK293 hcDAF-12 lit1-tk-luc reporter; % of Δ7-dafachronic acid response. activation, % at 6.8 µM. 3,400 compounds, 61% hits;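 active = mean activation across triplicate tests above the threshold derived from the earlier primary screen, cut at about 5.5% in these data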;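 also: 0% = DMSO only wells and 100% = 3 µM Δ7-dafachronic acid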
# hgDAF12 conf – H. glycines DAF-12 receptor agonists, confirmation, cell-based, luminescence, HEK293, GAL4-LBD fusion. HEK293 GAL4-hgDAF12 luciferase reporter, agonist mode; percent of butyrate response. shares compounds with hgDAF-12 ag. 3,300 compounds, 80% hits. activation, % at 6.8 µM;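 active = mean activation over triplicate wells above the hit cutoff derived from the earlier primary screen, cut at about 11% in these data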;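 also: 0% = DMSO low control and 100% = 2 mM sodium butyrate high control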
# LXRb DAF12 ctr – LXR agonists, Gal4 luciferase reporter, confirmation, counter-screen for hgDAF-12 agonist project, cell-based, luminescence, HEK293, H. glycines campaign; shares compounds with hgDAF-12 ag; 24 h; activation, % at 6.8 µM; 3,300 tested, under 10 active; AID 743051, 2013;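 active = mean activation of the triplicate above a set limit carried over from the primary screen, none filed active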
# Active calls of the source: *; nt = no result given. A selection: hits, their analogues and other compounds. The true share with any hit is near 5.7%.
SMILES,DAX1 inh-1,DAX1 inh-2,hcDAF-12 act,AHR activator,hgDAF-12 ag,ssDAF12 agonist,AHR act cf,PXR counter,LXRb hcDAF ctr,hcDAF12 ag,hgDAF12 conf,LXRb DAF12 ctr
Cc1ccc(NC(=O)c2[nH]cnc2C(=O)NN)cc1,0.7,0.9,0.0,79.3*,13.2*,-0.9,82.2*,16.1*,nt,nt,2.5,0.1
CCOC(=O)N1CCN(c2ccc(S(=O)(=O)N3CCC(C)CC3)cc2[N+](=O)[O-])CC1,-1.0,-4.6,-3.3,-2.1,-5.8,-2.2,nt,nt,nt,nt,nt,nt
O=C(/C=C\c1ccccc1)Nc1nccs1,1.0,3.5,8.4*,111.1*,20.4*,0.5,72.9*,20.7*,2.1,4.8,20.1*,0.9
O=C(NCCCn1ccnc1)c1cc(-c2cccs2)on1,3.9,-0.9,7.6*,142.6*,53.2*,-0.1,457.6*,46.1*,0.5,4.1,50.9*,0.4
CCCCCC(=O)Nc1ccc(-c2csc(N)n2)cc1,0.1,-0.1,-0.1,1.7,7.9,-1.3,nt,nt,nt,nt,nt,nt
Cn1c(/C(C#N)=C(\O)c2ccc([N+](=O)[O-])s2)nc2ccccc21,-0.5,-0.1,-0.7,12.1,-1.7,0.2,nt,nt,nt,nt,nt,nt
Cc1cccc(NC(=O)c2sc3nc(N)c(C#N)cc3c2N)c1,0.1,2.7,-0.5,111.5*,20.6*,0.4,60.9*,28.7*,nt,nt,9.5,0.5
COc1ccc(F)cc1S(=O)(=O)Nc1ccc(C)cc1,-0.5,-0.7,-0.9,2.6,-0.7,-1.4,nt,nt,nt,nt,nt,nt
CCOc1cccc(-c2nc(C(N)=O)c3[nH]c(=O)n(-c4cccc(Cl)c4)c3n2)c1O,-0.2,-0.9,0.2,28.8,-1.6,-1.1,nt,nt,nt,nt,nt,nt
COc1ccc(-c2c(C(=O)c3ccc(Br)cc3)[nH]c(N)c2C(=O)c2ccccc2)cc1OC,nt,-1.1,-2.0,nt,-4.0,-1.0,nt,nt,nt,nt,nt,nt
NC(=O)c1c(NC(=O)c2ccc(F)cc2)sc2c1CCC2,2.1,2.2,12.6*,173.7*,14.7*,2.0*,100.1*,37.1*,1.3,11.8*,20.2*,0.8
COc1ccc2c(c1)Sc1ccccc1N2,-0.9,-3.7,-0.1,nt,1.6,-1.6,nt,nt,nt,nt,nt,nt
Cc1cc(N/C=C/C(=O)c2ccccc2)ccc1Br,1.2,2.6,9.8*,94.4*,14.1*,2.8*,107.7*,10.9*,2.1,18.5*,23.6*,1.1
